The campaign covered roughly 5,500 compounds. About 2,000 (36%) were called active. About 18% were inconclusive and are not listed. Cut-off read from the data, not from the text of the source: active = normalized growth mostly below about 0.91 (no sharp cut-off); inconclusive = no clear call, values can overlap the other calls; inactive = mostly above about 0.92. Some of the results follow.
Test: chemical genetic growth profiling, strain panel (AID 1159580);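 note: tested at 20 µM; growth read once vehicle control cultures reached saturation at 30 °C; 1 = growth at the plate median or of vehicle wells; lower values mean less growth of the strain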
Settings: S. cerevisiae deletion strains, growth OD

Measured: normalized growth

COc1cc(N2C(=O)C=CC2=O)cc(OC)c1OC
inactive: locus YAR019C, strain CDC15, hits give low values 0.924 | locus YBL105C, strain PKC1, hits give low values 0.958 | locus YBR135W, strain CKS1, hits give low values 0.95 | locus YBR136W, strain MEC1, hits give low values 0.935 | locus YBR160W, strain CDC28, hits give low values 0.958 | locus YDL017W, strain CDC7, hits give low values 0.975 | locus YDL028C, strain MPS1, hits give low values 0.958 | locus YDL108W, strain KIN28, hits give low values 0.952 | locus YDL132W, strain cdc53, hits give low values 0.94 | locus YDR052C, strain DBF4, hits give low values 0.959 | locus YDR054C, strain cdc34, hits give low values 0.947 | locus YDR226W, strain ADK1, hits give low values 0.928 | locus YFL009W, strain cdc4, hits give low values 0.968 | locus YFL029C, strain CAK1, hits give low values 0.915 | locus YFR003C, strain YPI1, hits give low values 0.989 | locus YFR028C, strain CDC14, hits give low values 0.928 | locus YGR092W, strain DBF2, hits give low values 0.967 | locus YHR079C, strain IRE1, hits give low values 0.955 | locus YIL147C, strain SLN1, hits give low values 0.982 | locus YJR016C, strain ILV3, hits give low values 0.973 | locus YKL048C, strain ELM1, hits give low values 0.947 | locus YKL193C, strain SDS22, hits give low values 0.939 | locus YMR001C, strain CDC5, hits give low values 0.928 | locus YMR205C, strain PFK2 (second series), hits give low values 0.941 | locus YMR277W, strain FCP1, hits give low values 0.926 | locus YNL006W, strain LST8, hits give low values 1 | locus YNL020C, strain ARK1, hits give low values 0.96 | locus YNL161W, strain CBK1, hits give low values 0.961 | locus YNL207W, strain RIO2, hits give low values 0.968 | locus YNL222W, strain SSU72, hits give low values 0.943 | locus YNL307C, strain MCK1 (second series), hits give low values 0.67 | locus YOL078W, strain AVO1, hits give low values 0.93 | locus YOR061W, strain CKA2, hits give low values 0.942 | locus YOR231W, strain MKK1, hits give low values 0.92 | locus YOR329C, strain SCD5, hits give low values 0.991 | locus YPL209C, strain IPL1, hits give low values 0.964 | locus YPR025C, strain CCL1, hits give low values 0.95 | locus YPR106W, strain ISR1, hits give low values 0.924 | strain NNK1, hits give low values 0.977 | strain TSCII, hits give low values 0.933
active: locus YDL214C, strain PRR2, hits give low values 0.159 | locus YDR477W, strain SNF1, hits give low values 0.176 | locus YER123W, strain YCK3, hits give low values 0.289 | locus YER133W, strain GLC7, hits give low values 0.226 | locus YFR019W, strain FAB1, hits give low values 0.378 | locus YGR040W, strain KSS1, hits give low values 0.191 | locus YGR052W, strain FMP48, hits give low values 0.156 | locus YHR030C, strain SLT2, hits give low values 0.385 | locus YHR082C, strain KSP1, hits give low values 0.147 | locus YJL095W, strain BCK1, hits give low values 0.302 | locus YJL128C, strain PBS2, hits give low values 0.553 | locus YJR066W, strain TOR1, hits give low values 0.133 | locus YKL203C, strain TOR2, hits give low values 0.357 | locus YLR113W, strain HOG1, hits give low values 0.156 | locus YNL183C, strain NPR1, hits give low values 0.143 | locus YOR119C, strain RIO1, hits give low values 0.311 | locus YPL256C, strain CLN2, hits give low values 0.129
